Source: PubChem BioAssay AID841 (Emory University Molecular Libraries Screening Center, 2007)
The campaign covered roughly 140,000 compounds. About 2,100 (1.5%) were called active. The sample holds actives, similar compounds and a random draw of the others, so the mix is not that of the screen. Rule as the data show it: active = protection mostly above about 24% (no sharp cut-off); inactive = mostly below about 26%.

Assay: compounds protecting cells from measles virus cytopathic effect, primary screen, measles RdRp inhibitor project, single point, MLSMR library, absorbance (AID 841)
Settings: Measles virus-infected cells, CPE protection, at 4 µM, active compounds read high

Protection (pct of control), active:
CSCc1cc(N2CCOCC2)nc(SCc2ccc(Cl)cc2Cl)n1 71.8%, Cc1ccc(C(=O)/C=C/c2c(C)nn(-c3ccccc3)c2Cl)cc1 60.1%, Oc1ccccc1/C=N/n1c(-c2cccs2)n[nH]c1=S 36.6%, CCOC(=O)c1c(C)nc(-c2ccccc2)nc1NC(=O)C(C)C 92.6%, Cc1ccc(-c2nc3ccccc3[nH]2)cc1NC(=O)c1sc2ccccc2c1Cl 80.8%, COc1cc(C2CC(=O)c3cnc(NC(C)=O)nc3C2)cc(OC)c1OC (stereo unspecified) 62.5%, O=C(Nc1ccn(Cc2ccc(F)cc2)n1)c1ccncc1 61.8%, COc1cc(/C=N/n2c(C)n[nH]c2=S)ccc1OCc1ccccc1 79.2%, CCOc1ccccc1C1C(C(=O)OC)=CN(C)C=C1C(=O)OC 48.9%, CCCCCCOC(=O)NCC(O)c1ccccc1 (stereo unspecified) 31.3%, CCOc1ccc(Nc2nc(Cc3nnc(SCC(=O)c4ccc(C)cc4)o3)cs2)cc1 31.3%, COc1ccc(NC(=O)COC(=O)Cn2c(C)nc3ccccc32)cc1OC 50.1%, CCOC(=O)c1c(NC(=O)c2ccc(Br)o2)sc2c1CCCC2 27.8%, CCOC(=O)c1c(-c2cccc(C)c2)csc1NC(=O)c1c(-c2ccccc2)noc1C 54.7%

Protection (pct of control), inactive:
COc1cc(/C=C(/NC(=O)c2ccc(Cl)cc2Cl)C(=O)O)cc(OC)c1OC 8.92%, CCc1ccc(Oc2coc3cc(OC(=O)c4cc5ccccc5oc4=O)ccc3c2=O)cc1 5.53%, Cc1ccc(S(=O)(=O)N2CCCC2C(=O)OCc2nc3sc(C)c(C)c3c(=O)[nH]2)cc1 (stereo unspecified) 4.09%, Cc1ccc2nc(SCc3cn4c(C)cc(C)nc4n3)[nH]c2c1 15.7%, O=C(CN1CCCCC1)N1c2ccccc2Sc2ccc(C(F)(F)F)cc21 5.95%, Cc1ccc(/C=N\n2c(-c3ccccc3)n[nH]c2=S)s1 8.39%, Cn1cnc(C(F)(F)F)c1-c1ccc([N+](=O)[O-])cc1 14.3%, Cc1noc(C)c1COC(=O)Cn1c(C)nc2ccccc21 7.94%, CCOCCCNC(=O)C(NC(=O)c1ccc(=O)[nH]c1)c1ccc(C)cc1 (stereo unspecified) 6.13%, O=C(Nc1cccc(S(=O)(=O)N2CCCCC2)c1)c1ccc2c(c1)OCO2 8.22%, Cc1cc(C)cc(OCC(=O)NNC(=O)CCN2C(=O)c3ccccc3C2=O)c1 9.19%, CCCCc1ccc(NC(=S)N2CCCC(CO)C2)cc1 (stereo unspecified) 11.5%, O=C(C1CCCO1)N1CCN(C(=S)Nc2cccc(Cl)c2)CC1 (stereo unspecified) 19.2%, Cc1nc2ccccc2c2oc(C(=O)NCC3CCCO3)cc12 (stereo unspecified) 13.5%, CCCCN1C(=O)CCC(C(=O)O)C1c1ccc(OC)cc1 (stereo unspecified) 18.6%, CCn1nc(C(=O)OCC(=O)N2c3ccccc3CC2C)c2ccccc2c1=O (stereo unspecified) 10.5%, COc1cc(OC)c(C(=O)Nc2ccccc2-c2ccccc2)cc1OC 39.7%, COc1ccc(Cl)cc1NC(=O)[C@@H]1CCCN1C(=O)c1cccs1 6.26%, NC1=NC(=O)C(Cc2cccc(Cl)c2Cl)S1 (stereo unspecified) 22.3%, COc1cc(-c2cc(C(=O)OCC(=O)Nc3ccc4c(c3)OCO4)c3ccccc3n2)cc(OC)c1OC 4.84%, CCOC(=O)N1CCN(CC(=O)c2c(C)[nH]c3ccccc23)CC1 5.34%, CN1CCN(S(=O)(=O)c2ccc(NC(=O)c3ccco3)cc2)CC1 12.2%, COc1ccc(NC(=O)CN2C(=O)C(c3ccccc3)=NC23CCCCCC3)cc1OC 12%, CCOC(=O)NCc1ccc2c(c1)OCO2 22%, C=CCNC(=O)CSc1nc2sc(C)c(C)c2c(=O)[nH]1 1.51%, C/C(=N/NC(=O)c1ccc(Br)o1)c1ccc(C)o1 13%, CCN(CC)C(=O)c1sc(NC(=O)c2ccco2)c(C#N)c1C 10.4%, Cn1ncc2c(Nc3cccc4ccccc34)ncnc21 3.59%, Cc1cc(NS(=O)(=O)c2ccc(NC(=S)NC(=O)c3ccc(F)cc3Cl)cc2)no1 9.68%, Cc1cccc(C(=O)NC(=S)N2CCN(c3ccc([N+](=O)[O-])cc3)CC2)c1 6.39%, COc1ccc(C(=O)N(Cc2ccc(N(C)C)cc2)C2CCS(=O)(=O)C2)cc1 (stereo unspecified) 1.51%, COc1ccc(-c2csc(NC(=O)COC(=O)c3ccc(Br)o3)n2)cc1 7.27%, O=C(CN1C(=O)c2cccc3cccc(c23)C1=O)N1CCCCC1 4.32%, CCCc1cc(=O)[nH]c(SCc2cc(=O)oc3c(C)c(C)ccc23)n1 29.1%, COC(=O)c1ccc(C(=O)OC)c(NC(=S)N2CCN(c3cc(Cl)ccc3C)CC2)c1 6.62%, O=C(NC(=S)N1CCN(Cc2ccccc2)CC1)c1ccccc1 18%, CCOc1ccc(N2C(=O)/C(=C/c3ccc(C)o3)N(C)C2=S)cc1 19.4%, COCCCNC(=S)NC(=O)c1ccccc1 11.7%, COC(=O)[C@H](Cc1ccccc1)NC(=O)N1CC(C)OC(C)C1 (stereo partly specified) 13.1%, C/C(=N\NC(=O)Cc1ccc(F)cc1)c1ccc(F)cc1 16.1%, CCOc1ccc(/C=N/NC(=O)C(C)Sc2ccccn2)cc1OCC (stereo unspecified) 3.61%, COC(=O)c1sccc1NC(=O)c1csc2c1CCCC2 9.63%, COc1ccc(-c2csc3ncnc(Oc4ccc5c(C)cc(=O)oc5c4)c23)cc1 6.48%, C=CCN(c1ccc(C(=O)Nc2cc(C)cc(C)c2)cc1)S(C)(=O)=O 12.6%, COc1ccc(NC(=O)Nc2ccc3nc(C)c(C)nc3c2)cc1 2.45%, Cc1cccc(CSc2nnc(Cn3c(=O)sc4ccccc43)n2C)c1 11.3%, O=C(NNc1ccccn1)c1ccc(Cl)nc1 3.74%, CSc1ccc(/C=C/C(=O)NC23CC4CC(CC(C4)C2)C3)cc1 2.59%, Cc1cc(C)nc(SC2CCCCC2NS(=O)(=O)c2ccc(Cl)cc2)n1 (stereo unspecified) 24.5%, COc1cc(C)c(C(C)C)cc1S(=O)(=O)n1ccnc1 24.3%, Cc1ccc(N2C(=O)C(NC(=O)c3c(F)cccc3F)(C(F)(F)F)C3=C2CC(C)(C)CC3=O)cc1 (stereo unspecified) 5.53%, COC(=O)c1sc(N)c(C(=O)OC)c1COC(=O)CNS(=O)(=O)c1ccc(C)cc1 12.3%, O=C(Nc1ccc2c(c1)OCCO2)C1CCCN(c2ncccn2)C1 (stereo unspecified) 7.15%, N#Cc1c(-c2ccc(F)cc2)cc(C2CC2)nc1SCC(=O)c1cccs1 17.3%, O=C(COc1ccc2oc3c(c2c1)CCCC3)Nc1ccccn1 9.54%, O=C(/C=C/c1ccc(F)cc1)Nc1cccc(S(=O)(=O)Nc2cccc(C(F)(F)F)c2)c1 9.17%, COc1ccc(OC)c(/C=N/NC(=O)CSc2nnc(C)n2-c2ccccc2)c1 6.95%, O=S(=O)(/N=C(/Nc1ccccc1)c1ccccc1)c1cccs1 4.51%, O=C(CN1CCc2ccccc21)NC(c1ccccc1)c1ccccc1 11.6%, Cc1ccc(-c2cc(N)on2)cc1 16.5%, Cc1ccc(S(=O)(=O)N(NC2=NS(=O)(=O)c3ccccc32)C(=O)c2ccccc2)cc1 7.51%, CCCCOc1ccc(C(=O)NN2CCN(C)CC2)cc1 24.4%, Cc1c(C(=O)N2CCOCC2)[nH]c2ccc(OCc3ccccc3)cc12 11.5%, O=C(COC(=O)c1ccccc1)Nc1ccccc1Sc1ccccc1 6.19%, CCn1c2ccccc2c2cc(NC(=O)COC(=O)c3ccccc3Br)ccc21 15.5%, CCC(=O)Nc1c(S(=O)(=O)c2ccccc2)c2nc3ccccc3nc2n1Cc1ccccc1 8.35%, COc1ccc(Br)cc1C(=O)NC(=S)Nc1cc(-c2nc3ccccc3[nH]2)ccc1C 3.52%, COc1ccc(C2CC(c3ccccc3)=NN2C(=O)c2ccc(Cl)c([N+](=O)[O-])c2)cc1 (stereo unspecified) 5.64%, CCCCCOc1ccc(/C=C/C(=O)NCCc2nc3ccccc3[nH]2)cc1OC 1.18%, CCOC(=O)CNC(=O)CSc1nnnn1-c1cc(C)ccc1C 4.67%, COc1cc(OC)cc(C(=O)Nc2ncc3c(n2)CC(C)(C)CC3=O)c1 9.7%, CCOC(=O)C1=C(N)N(c2ccc(C)cc2)C2=C(C(=O)CCC2)C1c1cccs1 (stereo unspecified) 20.1%
